# Experiments:
# Assay type in all cases: functional
# [1] = molecular target: Solute carrier family 2, facilitated glucose transporter member 1 (Homo sapiens) (UniProt P11166); assay: ST_JUDE_LEISH: Cytotoxicity at 2uM final concentration against transgenic Leishmania Mexicana promastigotes LmGLUT1 that are glucose transport deficient and complemented with the human glucose transporter GLUT1. Activity is measured by DNA content using SYBR green in vitro
# [2] = molecular target: Hexose transporter 1 (Plasmodium falciparum) (UniProt O97467); assay: ST_JUDE_LEISH: Cytotoxicity at 2uM final concentration against transgenic Leishmania Mexicana promastigotes LmPfHT that are glucose transport deficient and complemented with the Plasmodium falciparum hexose transporter. Activity is measured by DNA content using SYBR green in vitro
# [3] = molecular target: Glucose transporter (Leishmania mexicana) (UniProt O61059); assay: ST_JUDE_LEISH: Cytotoxicity at 2uM final concentration against transgenic Leishmania Mexicana promastigotes LmGT2 that are glucose transport deficient and complemented with the L. Mexicana glucose transporter 2. Activity is measured by DNA content using SYBR green in vitro
# Solute carrier family 2, facilitated glucose transporter member 1 (Homo sapiens), sequence (P11166 whole entry): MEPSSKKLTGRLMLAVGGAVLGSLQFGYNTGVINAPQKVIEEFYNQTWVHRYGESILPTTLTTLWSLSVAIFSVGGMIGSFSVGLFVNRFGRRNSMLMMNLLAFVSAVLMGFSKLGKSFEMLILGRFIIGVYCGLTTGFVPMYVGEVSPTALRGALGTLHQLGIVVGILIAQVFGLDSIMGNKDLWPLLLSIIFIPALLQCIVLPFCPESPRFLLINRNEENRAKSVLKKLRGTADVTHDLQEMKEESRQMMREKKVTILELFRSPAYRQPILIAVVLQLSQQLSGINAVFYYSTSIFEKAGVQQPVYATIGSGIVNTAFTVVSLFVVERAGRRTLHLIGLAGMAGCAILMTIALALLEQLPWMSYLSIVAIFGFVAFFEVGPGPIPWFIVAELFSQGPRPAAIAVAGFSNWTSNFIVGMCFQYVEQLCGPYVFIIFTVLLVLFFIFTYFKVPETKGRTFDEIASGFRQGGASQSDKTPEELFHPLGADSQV
smiles,measurement,setting,value
Cc1cccc(C(=O)Nc2ccnc(N3CCCN(Cc4cccc(O)c4)CC3)c2)c1,inhibition,[1],-0.1%
same,inhibition,[2],1.14%
same,inhibition,[3],-0.7%
O=c1c2ccc(Sc3ccccn3)cc2n(-c2ccccc2)c2cc(Sc3ccccn3)ccc12,inhibition,[1],1.05%
same,inhibition,[2],0.77%
same,inhibition,[3],2.64%
O=[N+]([O-])c1c(O)nc2c(c1O)CCC2,inhibition,[1],4.52%
same,inhibition,[2],4.36%
same,inhibition,[3],4.11%
Cc1ccc(NC(=O)c2ccc(Cl)cc2)cc1-c1ccc(C(=O)Nc2ccncc2)cc1,inhibition,[1],-1.61%
same,inhibition,[2],1.31%
same,inhibition,[3],0.29%
CCCc1cc(Cc2cnc(N)nc2N)ccc1OCCCCCC(=O)O,inhibition,[1],1.42%
same,inhibition,[2],2.24%
same,inhibition,[3],1.32%
CCN(CC)CCn1c(=N)n(CC(O)c2ccc(Cl)c(Cl)c2)c2ccccc21 (configuration not stated),inhibition,[1],7.87%
same,inhibition,[2],5.43%
same,inhibition,[3],12.9%
CC[C@H](NC(=O)c1c(CN2CCC(N3CCCCC3)CC2)c(-c2ccccc2)nc2c(Cl)c(O)ccc12)c1ccccc1,inhibition,[1],7.43%
same,inhibition,[2],6.81%
same,inhibition,[3],6.04%
COc1ccccc1CN1CCC(NC(=O)c2ccc(-c3cccc(C(F)(F)F)c3)s2)CC1,inhibition,[1],3.7%
same,inhibition,[2],4.38%
same,inhibition,[3],-4.28%
Cc1nc2sccn2c1C(=O)NCCc1ccccc1Cl,inhibition,[1],0.29%
same,inhibition,[2],1.15%
same,inhibition,[3],1.69%
Cc1nc(N)nc(N)c1CCCOc1ccc(Br)cc1,inhibition,[1],6.19%
same,inhibition,[2],4.15%
same,inhibition,[3],-1.62%
CC(C)CNCc1ccc(-c2cccc(CNc3ccc4ncccc4c3)c2)cc1,inhibition,[1],4.79%
same,inhibition,[2],3.71%
same,inhibition,[3],2.69%
CC1(C)CN2CCCC2c2cc(NC(=O)/C=C/c3ccccc3Cl)ccc21 (configuration not stated),inhibition,[1],3.26%
same,inhibition,[2],2.04%
same,inhibition,[3],0.94%
COc1ccc2ncc(F)c(CCN3CCC(NCc4ccc5c(c4)CCO5)CC3)c2n1,inhibition,[1],16.7%
same,inhibition,[2],21.4%
same,inhibition,[3],20.6%
Cc1ccc2[nH]c(NC#N)nc2c1,inhibition,[1],0.53%
same,inhibition,[2],0.67%
same,inhibition,[3],0.78%
O=C(Nc1ccc2c(c1)CCC2)N[C@H]1CCN(CCCCCNC(=O)C2CC2c2ccc(Cl)c(Cl)c2)C1 (some centres not stated),inhibition,[1],-0.7%
same,inhibition,[2],0.43%
same,inhibition,[3],-0.01%
O=C(Nc1nc(-c2ccccn2)cs1)c1ccccc1COc1ccccc1,inhibition,[1],-2.49%
same,inhibition,[2],1.21%
same,inhibition,[3],-1.57%
CCOc1ccc(-c2n[nH]c(C(F)(F)F)c2-c2ccccc2OC)c(O)c1,inhibition,[1],2.44%
same,inhibition,[2],1.89%
same,inhibition,[3],1.29%
Cc1ccc(C)c(C2CCN(CCCCNC(=O)c3ccc(NC(=O)c4ccc(Cl)cc4)cc3)CC2)c1,inhibition,[1],-1.18%
same,inhibition,[2],0.21%
same,inhibition,[3],0.05%
O=C(NCCCc1ccccc1)c1ccc(O)c(-c2cc(Cl)cc(Cl)c2)c1,inhibition,[1],4.73%
same,inhibition,[2],4.32%
same,inhibition,[3],3.61%
CNC(=O)Cc1ccc(C(=O)Nc2cccc(-c3cccc(-c4nc5cc(C(F)(F)F)ccc5[nH]4)c3)c2)cc1,inhibition,[1],-0.26%
same,inhibition,[2],0.81%
same,inhibition,[3],-0.97%
COc1cc2nc(Nc3ccc4c(c3)OCCO4)nc(N)c2cc1OC,inhibition,[1],-0.32%
same,inhibition,[2],-0.78%
same,inhibition,[3],1.75%
COc1ccc(CN2CCCN(Cc3cccc(NC(=O)c4ccc5ccccc5c4)c3)CC2)cc1,inhibition,[1],1.59%
same,inhibition,[2],1.71%
same,inhibition,[3],6.07%
N#Cc1ccc2c(c1)CCN(CCC1CCC(NC(=O)Nc3ccncc3)CC1)C2 (configuration not stated),inhibition,[1],5.14%
same,inhibition,[2],3.65%
same,inhibition,[3],5.01%
CC12CC3CC(C)(C1)CC(Nc1nc(N4CCOCC4)nc4ccccc14)(C3)C2,inhibition,[1],2.67%
same,inhibition,[2],2.82%
same,inhibition,[3],-0.7%
Cc1ccc(NC(=O)c2ccc(CN3CCCN(CCC(C)C)CC3)cc2)cc1C,inhibition,[1],14.1%
same,inhibition,[2],14.9%
same,inhibition,[3],15.6%
O=C(CCc1c[nH]cn1)Nc1cccc(-c2cccc(-c3nc4cc(C(F)(F)F)ccc4[nH]3)c2)c1,inhibition,[1],-0.34%
same,inhibition,[2],0.58%
same,inhibition,[3],0.79%
COc1cc(NC(=O)c2c(-c3c(F)cccc3Cl)noc2C)c(OC)cc1Cl,inhibition,[1],-2.64%
same,inhibition,[2],-1.52%
same,inhibition,[3],-4.01%
O=C(/C=C/c1ccc(Cl)c(Cl)c1)NC1CCC(CN2CCC(c3nc4cc(O)ccc4[nH]3)CC2)CC1 (configuration not stated),inhibition,[1],2.81%
same,inhibition,[2],3.99%
same,inhibition,[3],2.71%
Cc1nc(NC(=N)N)nc2cc3c(cc12)CCC3,inhibition,[1],0.91%
same,inhibition,[2],0.44%
same,inhibition,[3],0.48%
CCCN(c1ccc(C(F)(F)F)cc1[N+](=O)[O-])S(=O)(=O)C(c1ccccc1)c1ccc(C(F)(F)F)cc1[N+](=O)[O-] (configuration not stated),inhibition,[1],-0.48%
same,inhibition,[2],6.88%
same,inhibition,[3],-1.01%
COc1cccc(C(=O)Nc2nonc2-c2ccc(OC)c(OC)c2)c1,inhibition,[1],2.16%
same,inhibition,[2],2.49%
same,inhibition,[3],1.34%
Cc1ccc(NC(=N)Nc2ncccc2OCc2c(F)cccc2Cl)cc1,inhibition,[1],7.2%
same,inhibition,[2],7.97%
same,inhibition,[3],5.56%
Cc1cc(=NN=Cc2ccc(F)cc2)c2ccc(C(F)(F)F)cc2[nH]1,inhibition,[1],3%
same,inhibition,[2],4.59%
same,inhibition,[3],1.74%
COc1ccc(CNC2CCN(C)CC2)cc1-c1ccc(S(=O)(=O)NC2CCC2)c(C)c1,inhibition,[1],0%
same,inhibition,[2],-0.22%
same,inhibition,[3],-0.25%

# Reference: ChEMBL document CHEMBL3433997, “St. Jude Leishmania screening dataset” (2016)
